Inconclusive results are not listed. Active and inactive are the calls of the source. Unless noted, the call rests on the fitted dose curve; in most records, active means well fitted curve in the direction sought with a large enough effect in the repeat runs; inconclusive means weak or mixed curves; inactive means no such curve, though single readings can be large; an effect the other way counts as inactive or inconclusive.
What was measured:
[1] = qHTS assay to identify small molecule antagonists of the estrogen related receptor (ERR) signaling pathway from Tox21 library - cell viability counter screen (AID 1224834); further: nearly all actives have a fitted effect of over 30% in size
In short: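 ERR cells, 2,000/well; 6 h settle at 37 C/5% CO2; pin-tool compound transfer in DMSO; 17.5 h at 37 C; CellTiter-Fluor, 30 min; fluorescence intensity.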

[2] = molecular target: Luciferin 4-monooxygenase (Photinus pyralis) (UniProt P08659); assay: qHTS assay to identify small molecule inhibitors of firefly luciferase (AID 1224835); further: nearly all actives have a fitted effect of over 25% in size; further: potency means the concentration at half of the fitted maximal effect
Chain of Luciferin 4-monooxygenase (Photinus pyralis) (P08659 whole entry, looked up): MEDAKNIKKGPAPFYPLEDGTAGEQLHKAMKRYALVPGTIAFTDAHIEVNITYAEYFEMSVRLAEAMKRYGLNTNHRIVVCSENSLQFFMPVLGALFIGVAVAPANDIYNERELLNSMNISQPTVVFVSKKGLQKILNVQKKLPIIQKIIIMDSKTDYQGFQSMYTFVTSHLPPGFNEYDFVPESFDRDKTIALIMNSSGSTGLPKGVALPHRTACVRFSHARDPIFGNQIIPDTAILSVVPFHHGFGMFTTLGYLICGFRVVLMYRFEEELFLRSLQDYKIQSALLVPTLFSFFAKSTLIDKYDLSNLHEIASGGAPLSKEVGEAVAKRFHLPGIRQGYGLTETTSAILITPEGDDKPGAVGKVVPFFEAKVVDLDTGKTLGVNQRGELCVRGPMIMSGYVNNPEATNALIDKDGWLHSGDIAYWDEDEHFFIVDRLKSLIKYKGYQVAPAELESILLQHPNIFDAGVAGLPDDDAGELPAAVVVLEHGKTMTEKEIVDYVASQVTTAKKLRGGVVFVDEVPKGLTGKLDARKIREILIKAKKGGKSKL
In short: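 Quantitative HTS format; KM concentrations of both substrates. Purified P. pyralis FLuc activity quantified from luminescence images.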

[3] = qHTS assay to identify small molecule agonists of the constitutive androstane receptor (CAR) signaling pathway - cell viability counter screen (AID 1224836); further: nearly all actives have a fitted effect of over 45% in size
In short: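 23 h treatment, 37 C, 5% CO2. Cell line: HepG2 stably expressing hCAR with a CYP2B6-2.2kb construct. Co-treatment: PK11195, 0.75 uM final. Read-out: CellTiter-Fluor fluorescence intensity.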

[4] = qHTS assay to identify small molecule antagonists of the constitutive androstane receptor (CAR) signaling pathway - cell viability counter screen (AID 1224837); further: nearly all actives have a fitted effect of over 45% in size
In short: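 Viability was measured with CellTiter-Fluor in a HepG2 line carrying stably transfected hCAR and a CYP2B6-2.2kb construct. Cells were exposed for 23 hr at 37 C to 15 compound concentrations with 50 nM CITCO as agonist.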

[5] = qHTS assay to identify small molecule antagonists of the estrogen related receptor signaling pathway with the pleiotropic PPARgamma coactivator (PGC) from Tox21 10K library - cell viability counter screen (AID 1224840; active means well fitted cell-killing curve with a large enough effect in the repeat runs, not every such curve was filed as active; further: nearly all actives have a fitted effect of over 40% in size)
In short: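 Multiplexed viability counter screen in the PGC/ERR cell line: cells treated with DMSO-dissolved compounds for 17.5 hours at 37 C, then viability measured as CellTiter-Fluor fluorescence.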

[6] = molecular target: Thyrotropin receptor (Homo sapiens) (UniProt P16473); assay: qHTS assay to identify small molecule agonists of the thyroid stimulating hormone receptor (TSHR) signaling pathway (AID 1224843; calls by dose curve; further: nearly all actives have a fitted effect of over 45% in size)
Chain of Thyrotropin receptor (Homo sapiens) (P16473 whole entry, looked up): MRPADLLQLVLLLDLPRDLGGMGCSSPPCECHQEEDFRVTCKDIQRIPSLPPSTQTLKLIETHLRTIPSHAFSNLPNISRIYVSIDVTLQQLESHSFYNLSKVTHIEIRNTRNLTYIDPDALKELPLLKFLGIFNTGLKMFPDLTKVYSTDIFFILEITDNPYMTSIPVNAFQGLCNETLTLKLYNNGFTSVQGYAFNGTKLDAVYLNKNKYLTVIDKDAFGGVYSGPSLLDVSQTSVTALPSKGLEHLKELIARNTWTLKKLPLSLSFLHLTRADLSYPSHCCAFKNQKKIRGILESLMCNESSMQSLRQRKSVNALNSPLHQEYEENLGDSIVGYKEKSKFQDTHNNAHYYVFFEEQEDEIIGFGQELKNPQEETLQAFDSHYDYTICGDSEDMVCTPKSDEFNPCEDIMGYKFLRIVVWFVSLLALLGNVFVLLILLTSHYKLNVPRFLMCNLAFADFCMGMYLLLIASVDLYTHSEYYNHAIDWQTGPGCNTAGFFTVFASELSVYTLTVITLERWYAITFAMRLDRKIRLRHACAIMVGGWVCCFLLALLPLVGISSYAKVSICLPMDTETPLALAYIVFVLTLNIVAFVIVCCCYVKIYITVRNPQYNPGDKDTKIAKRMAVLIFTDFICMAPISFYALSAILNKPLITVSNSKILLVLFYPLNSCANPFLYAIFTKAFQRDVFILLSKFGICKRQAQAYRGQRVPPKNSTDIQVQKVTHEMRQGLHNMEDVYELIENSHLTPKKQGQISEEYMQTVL
In short: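 Compounds are titrated over 15 concentrations, in triplicate, onto TSHR-HEK293 cells seeded at 800/well. Plates sit 30 min at room temperature before cAMP-d2 and anti-cAMP cryptate are added; signal is read after a further hour.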

[7] = qHTS assay to identify small molecule agonists of the hypoxia (HIF-1) signaling pathway - cell viability counter screen (AID 1224844; calls by dose curve; further: nearly all actives have a fitted effect of over 50% in size)
In short: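 Cytotoxicity was measured in parallel with the HRE-driven beta-lactamase readout: after 17 hrs of compound exposure at 37C, HRE-bla ME-180 cells received CellTiter-Glo and luminescence was recorded 30 min later.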

[8] = qHTS assay to identify small molecule agonists of H2AX (AID 1224845; active means well fitted activation curve with a large enough effect in the signal ratio in the repeat runs, not every such curve was filed as active; the % refers to the signal ratio)
In short: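 Wild-type CHO-K1 cells plated overnight, then exposed 3 hr at 37C to compounds at 15 concentrations (0.76% DMSO). Lysed, then HTRF anti-pH2AX(S139)-cryptate/anti-H2AX-d2 detection after 24 hr at room temperature; emissions 665 and 620 nm.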

[9] = qHTS assay to identify small molecule agonists of the hypoxia (HIF-1) signaling pathway (AID 1224846; active means well fitted activation curve with a large enough effect in the signal ratio in the repeat runs, not every such curve was filed as active; the % refers to the signal ratio)
In short: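 Compounds from the Tox21 10K library, dissolved in DMSO, are tested for induction of a hypoxia response element–controlled beta-lactamase reporter in ME-180 cells. Exposure lasts 17 hrs at 37C after a 5 hr settling period, followed by CCF4-AM FRET substrate.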

[10] = qHTS assay to identify small molecule agonists of H2AX - cell viability counter screen (AID 1224847; calls by dose curve; further: top concentration of the series differs between compounds; nearly all actives have a fitted effect of over 30% in size)
In short: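 Compounds tested at 15 concentrations were incubated 3 hr at 37C with wild-type CHO-K1 cells; cellular ATP-based luminescence (CellTiter-Glo) indicated viability.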

[11] = qHTS RealTime-Glo MT Cell Viability Assay in HepG2 cells - 24 hour (AID 1224867); further: nearly all actives have a fitted effect of over 50% in size
In short: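 Cell number in HepG2 cultures estimated from NanoLuc luminescence generated by metabolic reduction of a prosubstrate by living cells. The homogeneous, nonlytic format allowed repeated reads at 0, 8, 16, 24, 32 and 40 h of compound exposure.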

[12] = qHTS RealTime-Glo MT Cell Viability Assay in HEK293 cells - 32 hour (AID 1224868); further: top concentration of the series differs between compounds; nearly all actives have a fitted effect of over 50% in size
In short: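 Homogeneous bioluminescent viability format in HEK293 cells (600 cells/well). Following 5 h at 37 C/5% CO2, 23 nL compound was pintooled; the signal was measured repeatedly during 40 h incubation.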

[13] = A CellTox Green Cytotoxicity Assay to monitor cytotoxicity in HEK293 cells - 0 hour (AID 1224869); further: nearly all actives have a fitted effect of over 50% in size
In short: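 Cells (HEK293, 600/well) and dye reagent are dispensed together. After 5 h at 37 C, 23 nL compound is pinned in. Plates stay at 37 C for 40 h with fluorescence read at 0h, 8h, 16h, 24h, 32h and 40h.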

[14] = molecular target: Nuclear receptor subfamily 1 group I member 3 (Homo sapiens) (UniProt Q14994); assay: qHTS assay to identify small molecule antagonists of the constitutive androstane receptor (CAR) signaling pathway (AID 1224838);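 further: HepG2 cells stably expressing hCAR with CYP2B6 luciferase reporter stimulated by CITCO; nearly all actives have a fitted effect of over 40% in size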
Chain of Nuclear receptor subfamily 1 group I member 3 (Homo sapiens) (Q14994 whole entry, looked up): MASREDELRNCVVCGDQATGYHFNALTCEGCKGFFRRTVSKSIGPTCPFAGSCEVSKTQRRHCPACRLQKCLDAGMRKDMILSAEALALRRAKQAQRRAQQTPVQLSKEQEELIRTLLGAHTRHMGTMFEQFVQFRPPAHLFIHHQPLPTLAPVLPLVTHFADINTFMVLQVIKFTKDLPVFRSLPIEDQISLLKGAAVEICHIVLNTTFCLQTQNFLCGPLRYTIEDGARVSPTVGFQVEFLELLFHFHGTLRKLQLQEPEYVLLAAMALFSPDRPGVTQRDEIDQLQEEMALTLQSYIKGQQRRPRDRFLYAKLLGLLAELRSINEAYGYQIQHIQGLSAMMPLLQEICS
In short: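 Antagonist mode used CITCO at a final 50 nM to activate CAR in human hepatoma HepG2 cells carrying stable hCAR and a 2.2 kb CYP2B6 promoter-luciferase construct. Compounds were tested at 15 concentrations over 24 h, with luminescence as the end point.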

[15] = molecular target: Nuclear receptor subfamily 1 group I member 3 (Homo sapiens) (UniProt Q14994); assay: qHTS assay to identify small molecule agonists of the constitutive androstane receptor (CAR) signaling pathway (AID 1224839); further: nearly all actives have a fitted effect of over 15% in size; further: potency means the concentration at half of the fitted maximal effect
In short: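 Compounds tested at 15 concentrations on HepG2 cells stably harbouring hCAR and CYP2B6-2.2kb reporter constructs, co-treated with PK11195 (0.75 uM final), 24 h at 37 C; luminescent reporter signal quantified.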

[16] = qHTS assay to identify small molecule antagonists of the estrogen related receptor signaling pathway with the pleiotropic PPARgamma coactivator (PGC) from Tox21 10K library (AID 1224841; call rule not given here)
In short: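 Steps: plate 2,000 PGC/ERR cells per well; incubate 6 h at 37 C with 5% CO2; transfer compounds from DMSO stocks by pin tool; incubate 18 h at 37 C; add One-Glo; measure luminescence 30 min later.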

[17] = qHTS assay to identify small molecule agonists of the estrogen related receptor signaling pathway with the pleiotropic PPARgamma coactivator (PGC) from Tox21 10K library (AID 1224842); further: nearly all actives have a fitted effect of over 15% in size; further: potency means the concentration at half of the fitted maximal effect
In short: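 PGC/ERR reporter cells (NTP line) were seeded 2,000 per well, rested 6 h at 37 C/5% CO2, then pin-dosed with compounds in DMSO for 18 h at 37 C; luciferase read by One-Glo luminescence after 30 min at room temperature.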

[18] = qHTS assay to identify small molecule antagonists of the estrogen related receptor (ERR) signaling pathway from Tox21 library (AID 1224848); further: nearly all actives have a fitted effect of over 50% in size
In short: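 First, 2,000 ERR cells per well were plated and held 6 h at 37 C/5% CO2. Next, compounds in DMSO were pinned in and left 18 h at 37 C. Finally, ONE-Glo was added and luminescence read after 30 min at room temperature.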

[19] = qHTS assay to identify small molecule agonists of the estrogen related receptor (ERR) signaling pathway from Tox21 library (AID 1224849; calls by dose curve; further: nearly all actives have a fitted effect of over 15% in size); conditions: ERR reporter cell line, ONE-Glo luciferase, 18 h; at 92.4 µM (top of the series) unless noted
In short: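 Cells carrying the ERR reporter were plated and allowed to settle for 6 h, exposed to library compounds for 18 h at 37 C, then lysed with ONE-Glo and luminescence measured.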
On the % scale 0 is the no-effect control and ±100 the full control effect.

O=C(O)c1ccc[n+]([O-])c1
inactive: Potency [1] | Potency [2] | outcome [3] | outcome [4] | outcome [5] | outcome [6] | Potency [7] | outcome [8] | outcome [9] | Potency [10] | outcome [11] | Potency [12] | Potency [13]

CCCCCCCCCCCCCCCCCC(=O)OCCCCCCCCCCCCCC(C)C
inactive: Potency [1] | Potency [2] | outcome [3] | outcome [4] | outcome [6] | Potency [7] | outcome [9] | Potency [10] | outcome [11] | Potency [12] | Potency [13]

CCO[Si](CCCN=C=O)(OCC)OCC
inactive: Potency [1] | Potency [2] | outcome [4] | Potency [14] | Potency [15] | outcome [5] | Potency [16] | Potency [17] | outcome [6] | Potency [7] | outcome [8] | outcome [9] | Potency [10] | Potency [18] | activity change, positive = activation [19] -6.45% | outcome [11] | Potency [12] | Potency [13]

NS(=O)(=O)c1cc(C2(O)NC(=O)c3ccccc32)ccc1Cl (stereo not given)
inactive: Potency [1] | Potency [2] | outcome [3] | outcome [4] | outcome [5] | outcome [6] | Potency [7] | Potency [10] | outcome [11] | Potency [12] | Potency [13]

CCC(=O)c1cccc(Cl)c1
inactive: Potency [1] | Potency [2] | outcome [3] | outcome [4] | outcome [5] | outcome [6] | Potency [7] | outcome [8] | outcome [9] | Potency [10] | outcome [11] | Potency [12] | Potency [13]

CCCCCOC(=O)Nc1nc(=O)n([C@@H]2O[C@H](C)[C@@H](O)[C@H]2O)cc1F
inactive: Potency [1] | Potency [2] | outcome [4] | Potency [14] | Potency [15] | outcome [5] | outcome [6] | Potency [7] | outcome [8] | outcome [9] | Potency [10] | outcome [11] | Potency [13]

c1ccc(SCCSc2ccccc2)cc1
active: Potency [2] 7.9 µM | Potency [15] 17.1 µM | Potency [17] 5.4 µM | activity change, positive = activation [19] 69.4%
inactive: Potency [1] | outcome [4] | Potency [14] | outcome [5] | Potency [16] | Potency [7] | outcome [8] | outcome [9] | Potency [10] | Potency [18] | outcome [11] | Potency [12] | Potency [13]

COc1cc(C(=O)N2CCOCC2)cc(OC)c1OC
inactive: Potency [1] | Potency [2] | outcome [3] | outcome [4] | outcome [5] | outcome [8] | outcome [9] | Potency [10] | outcome [11] | Potency [12] | Potency [13]

CC(C)=CCC/C(C)=C/C(=O)O
inactive: Potency [1] | Potency [2] | outcome [3] | outcome [4] | outcome [5] | Potency [7] | outcome [8] | outcome [9] | Potency [12] | Potency [13]

Cc1ccccc1C(=O)O
inactive: Potency [1] | Potency [2] | outcome [3] | outcome [4] | outcome [5] | outcome [6] | Potency [7] | outcome [8] | outcome [9] | Potency [10] | Potency [12] | Potency [13]

C=C(C)C(=O)OCCCCCCCCCCCCCCCCCC
inactive: viability change, negative = cytotoxic [1] -0.607% [at 19 µM] | activity change, negative = inhibition [2] -0.803% [at 23.6 µM] | viability change, negative = cytotoxic [3] 1.14% [at 19 µM] | activity change, negative = cytotoxicity [4] 4.26% [at 19 µM] | activation [6] -1.44% [at 19 µM] | activation (H2AX phosphorylation) [8] 0.951% [at 31.6 µM] | activation [9] -0.144% [at 15.8 µM] | activity change, negative = cytotoxicity [10] 1.51% [at 31.6 µM] | activity change, negative = cytotoxicity [11] 4.54% [at 15.8 µM] | activity change, negative = cytotoxic [12] 4.26% [at 15.8 µM] | cytotoxicity [13] 2.77% [at 15.8 µM]

OCCN1C[C@H](O)[C@@H](O)[C@H](O)[C@H]1CO
inactive: Potency [1] | Potency [2] | outcome [3] | outcome [4] | outcome [5] | outcome [6] | Potency [7] | outcome [9] | outcome [11] | Potency [12] | Potency [13]

Nc1cc(C(Cl)=C(Cl)Cl)c(S(N)(=O)=O)cc1S(N)(=O)=O
inactive: Potency [1] | Potency [2] | outcome [3] | outcome [4] | outcome [5] | outcome [6] | Potency [7] | outcome [8] | Potency [10] | outcome [11] | Potency [12] | Potency [13]

CC(=O)NC(Cc1ccccc1)C(=O)O (stereo not given)
inactive: Potency [1] | Potency [2] | outcome [4] | Potency [14] | Potency [15] | outcome [5] | outcome [6] | Potency [7] | outcome [9] | outcome [11] | Potency [12] | Potency [13]

Nc1cc(N)cc(C(=O)O)c1
inactive: Potency [1] | Potency [2] | outcome [3] | outcome [4] | outcome [5] | outcome [6] | Potency [7] | outcome [9] | Potency [10] | outcome [11] | Potency [12] | Potency [13]

Cc1cc(C)cc(OCC2CNC(=O)O2)c1 (stereo not given)
inactive: Potency [1] | Potency [2] | outcome [3] | outcome [4] | outcome [5] | outcome [6] | Potency [7] | outcome [8] | outcome [9] | Potency [10] | outcome [11] | Potency [12] | Potency [13]

COC[C@H](c1ccc(C(F)(F)F)cc1)N1CCN(C2(C)CCN(C(=O)c3c(C)ncnc3C)CC2)C[C@H]1C
inactive: Potency [1] | Potency [2] | outcome [4] | Potency [14] | Potency [15] | outcome [5] | Potency [16] | Potency [17] | outcome [6] | Potency [7] | outcome [9] | Potency [10] | Potency [18] | activity change, positive = activation [19] -5.81% [at 42.5 µM] | outcome [11] | Potency [12] | Potency [13]

CC(C)=CC(=O)O
inactive: Potency [1] | Potency [2] | outcome [4] | Potency [14] | Potency [15] | outcome [5] | outcome [6] | Potency [7] | outcome [8] | outcome [9] | Potency [10] | outcome [11] | Potency [13]
